Source: PubChem BioAssay (Tox21)
Values joined by “and” are separate entries in the source; they are usually repeats but may differ in a detail not shown here. Equal entries are not always repeated. Results filed as inconclusive are left out. A call without a number means that no potency is given here. Active and inactive are the calls of the source. The call rests on the fitted dose curve; in most records, active means well fitted inhibition curve with a large enough effect in the signal ratio in the repeat runs (not every such curve was filed as active); inconclusive means weak or mixed curves, or effect the other way; inactive means no such curve, though single readings can be large or run the other way; the % refers to the signal ratio.

target: Glucocorticoid receptor (Homo sapiens) (UniProt P04150); test: qHTS assay to identify small molecule antagonists of the glucocorticoid receptor (GR) signaling pathway (AID 720692); details: GR-bla HeLa, beta-lactamase FRET ratio, dexamethasone-stimulated, 18 h; series mostly up to 58.5 µM; activity change, negative = inhibition: at the top concentration
Text: U.S. Tox21 Program National Center for Advancing Translational Sciences [NCATS] NIH Chemical Genomics Center [NCGC] U.S. Environmental Protection Agency [EPA] National Institutes of Environmental Health Sciences [NIEHS] National Toxicology Program [NTP] U.S. Food and Drug Administration [FDA] Tox21 Assay Overview: The Glucocorticoid receptor (GR) is one of the members of the nuclear receptor family of ligand-dependent transcription factors. GR plays a critical role in carbohydrate, protein and lipid metabolisms and programmed cell death. CellSensor GR-bla HeLa cell line (Invitrogen) contains a beta-lactamase reporter gene under the control of the glucocorticoid response element stably integrated into HeLa cells, a cervical cancer cell line that expresses glucocorticoid receptor. The activation of the reporter gene under culture conditions can be detected by fluorescence intensity. This cell line has been used to screen the Tox21 10K compound library and to identify the compounds that inhibit the GR signaling.
Tox21 Assay Protocol Summary: The GR-bla HeLa cells were dispensed at 1500 cells/5 ul/well in 1536-well black wall/clear bottom plates using a Multidrop Combi (ThermoFisher Scientific, Waltham, MA) dispenser. After the assay plates were incubated at a 37 C/5% CO2 incubator for 4 hours, 23 nL of compounds dissolved in DMSO, positive controls or DMSO only was transferred to the assay plate by a pintool station (Kalypsys, San Diego, CA), followed by addition of 1 uL of dexamethasone (5 nM, final concentration in the well). The plates were incubated at 37 C for 18 hours. After 1 uL of LiveBLAzerTM B/G FRET substrate was added using a Flying Reagent Dispenser (Aurora Discovery, San Diego, CA), the plates were incubated at room temperature for 2 hours, and fluorescence intensity was measured by an Envision plate reader (PerkinElmer, Shelton, CT).
Potency means the concentration at half of the fitted maximal effect.

Chain of Glucocorticoid receptor (Homo sapiens) (P04150 whole entry, looked up): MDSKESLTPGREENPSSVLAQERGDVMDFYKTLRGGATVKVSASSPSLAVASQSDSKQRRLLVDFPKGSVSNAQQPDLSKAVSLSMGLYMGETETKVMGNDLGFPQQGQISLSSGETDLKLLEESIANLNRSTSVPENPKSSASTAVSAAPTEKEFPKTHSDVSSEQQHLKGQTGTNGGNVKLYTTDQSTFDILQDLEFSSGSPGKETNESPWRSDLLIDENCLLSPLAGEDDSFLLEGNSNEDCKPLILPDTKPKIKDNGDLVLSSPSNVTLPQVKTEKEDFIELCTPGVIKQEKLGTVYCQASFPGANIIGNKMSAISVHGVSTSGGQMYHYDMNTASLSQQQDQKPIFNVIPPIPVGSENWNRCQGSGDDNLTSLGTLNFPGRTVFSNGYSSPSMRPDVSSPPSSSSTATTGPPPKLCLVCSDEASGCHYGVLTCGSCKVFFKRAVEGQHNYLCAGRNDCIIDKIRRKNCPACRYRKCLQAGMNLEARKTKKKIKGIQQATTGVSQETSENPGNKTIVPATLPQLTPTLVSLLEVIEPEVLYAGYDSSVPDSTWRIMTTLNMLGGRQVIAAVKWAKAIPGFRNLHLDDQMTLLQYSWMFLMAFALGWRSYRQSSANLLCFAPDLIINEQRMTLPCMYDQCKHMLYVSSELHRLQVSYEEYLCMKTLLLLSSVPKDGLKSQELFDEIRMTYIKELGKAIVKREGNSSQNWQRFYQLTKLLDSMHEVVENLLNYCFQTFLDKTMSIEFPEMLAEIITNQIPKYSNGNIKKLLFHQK

Q: `COc1ccc(N)cc1` was tested. Which Potency did it give?
A: inactive

Q: For `O=P1(N(CCCl)CCCl)NCCCO1` (centres undefined), which Potency is on record?
A: inactive

Q: Which “activity change, negative = inhibition” value does the source give for `C=CCOC(Cn1ccnc1)c1ccc(Cl)cc1Cl` (centres undefined) here?
A: -1.05% (inactive)

Q: With `O=[N+]([O-])O` as the compound, how does the Potency read?
A: inactive

Q: For `OCCOc1ccccc1`, which Potency is on record?
A: inactive

Q: With `CCCCCCCCCCn1cc[n+](C)c1` as the compound, how does the Potency read?
A: 15.6 µM (active) and 39.1 µM (active)

Q: How did the Potency turn out when `CCCn1cc[n+](C)c1` was run?
A: inactive

Q: For `O=[N+]([O-])c1ccccc1O`, which Potency is on record?
A: inactive

Q: Which Potency does the source give for `CCNc1nc(Cl)nc(NCC)n1` here?
A: inactive

Q: `CC[N+](CC)(CC)CC` was tested. Which Potency did it give?
A: inactive

Q: For `CCCCCCCCCCCCCCCCn1cc[n+](C)c1`, which “activity change, negative = inhibition” value is on record?
A: -12.1% (inactive)

Q: For `CNC`, which Potency is on record?
A: inactive

Q: With `O=c1nc(O)n(Cl)c(=O)n1Cl` as the compound, how does the Potency read?
A: inactive

Q: `CCCC[n+]1cccc(C)c1` was tested. Which Potency did it give?
A: inactive

Q: For `Nc1ccc(-c2ccc(N)c(Cl)c2)cc1Cl`, which Potency is on record?
A: 19.6 µM (active) and 11.5 µM (active) and 19.5 µM (active)

Q: `N#CS` was tested. Which Potency did it give?
A: inactive

Q: `O=C(O)CCl` was tested. Which Potency did it give?
A: inactive

Q: `CCCCCCCCCCCCn1cc[n+](C)c1` was tested. Which “activity change, negative = inhibition” value did it give?
A: -22% (inactive)

Q: `O=C(O)C(Cl)Cl` was tested. Which Potency did it give?
A: inactive

Q: With `Cc1cc(Cl)ccc1OCC(=O)O` as the compound, how does the Potency read?
A: inactive

Q: With `CCC(=O)C(CC(C)N(C)C)(c1ccccc1)c1ccccc1` (centres undefined) as the compound, how does the Potency read?
A: inactive

Q: With `CCCCCCCCCCCCOS(=O)(=O)O` as the compound, how does the Potency read?
A: inactive

Q: How did the Potency turn out when `CC[N+]1(C)CCCC1` was run?
A: inactive

Q: `Nc1ccc(-c2ccc(N)cc2)cc1` was tested. Which Potency did it give?
A: inactive

Q: How did the Potency turn out when `Cc1cc(Cl)ccc1N` was run?
A: inactive

Q: With `Nc1ccccc1` as the compound, how does the Potency read?
A: inactive

Q: `C[N+](C)(C)Cc1ccccc1` was tested. Which Potency did it give?
A: inactive

Q: `O=C(O)COc1ccc(Cl)cc1Cl` was tested. Which Potency did it give?
A: inactive

Q: How did the “activity change, negative = inhibition” value turn out when `COP(=O)(OC)C(O)C(Cl)(Cl)Cl` (centres undefined) was run?
A: -17.9% (inactive)

Q: How did the Potency turn out when `O=c1[nH]c(=O)n(Cl)c(=O)n1Cl` was run?
A: inactive

Q: `O=C(O)c1nc(Cl)ccc1Cl` was tested. Which Potency did it give?
A: inactive

Q: How did the Potency turn out when `CC(Cl)(Cl)C(=O)O` was run?
A: inactive

Q: Which Potency does the source give for `Nc1ccc(Cl)cc1` here?
A: inactive

Q: With `C1CCC(NC2CCCCC2)CC1` as the compound, how does the Potency read?
A: inactive
